Source: PubChem BioAssay (EPA / NIEHS)
Results filed as inconclusive are left out. Calls of active or inactive are those of the source. How the source made its calls, unless noted: active means hit-call score of the fitted dose curve at least 0.9, where 1 is the maximum; inactive means score below 0.9.

Assays:
[1] = read-out: Interleukin-8 (IL8), CXCL8 (gene 3576); experiment: BSK_3C_IL8: BioMAP Diversity Plus: 3C Assay for Interleukin-8 (IL8) Biomarker Activity (AID 2283020); details: primary human endothelial cells (HUVEC); actives raise or lower the signal
Outline: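 Endothelial primary cells of human umbilical vein origin are dosed with chemical; after 24 h the IL-8 biomarker is measured by ELISA, and concentration–response is fitted in both directions versus DMSO.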

[2] = read-out: Monokine induced gamma interferon (MIG), CXCL9 (gene 4283); experiment: BSK_3C_MIG: BioMAP Diversity Plus: 3C Assay for Monokine induced gamma interferon (MIG) Biomarker Activity (AID 2283021); details: primary human endothelial cells (HUVEC); actives raise or lower the signal;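 on AC50: MIG protein level measured by immunoassay in the treated endothelial cultures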
Outline: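 Endothelial primary cells (human umbilical vein) are dosed with test chemical in the 3C system. MIG levels are measured by ELISA at 24 h and fitted in both directions relative to DMSO.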

[3] = molecular target: human Vitamin D Receptor (VDR), VDR (gene 7421) (UniProt P11473); experiment: ATG_VDR_TRANS: Attagene TRANS-FACTORIAL HepG2 Assay for human Vitamin D Receptor (VDR) (AID 2283022; active means hit-call score of the fitted dose curve at least 0.9, where 1 is the maximum)
Outline: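 HepG2 cells were transiently transfected with multiple GAL4-UAS reporter units, so signal reflects exogenous chimeric receptor-Gal4 activity. After 24 h compound exposure, reporter mRNA was measured by RT-PCR, fluorescent labelling and capillary electrophoresis, fitted for gain of signal versus DMSO.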

[4] = BSK_3C_SRB: Viability Assessment in the BioMAP Diversity Plus: 3C Assay (AID 2283023); details: primary human endothelial cells (HUVEC);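 further: fitted both ways against DMSO so a hit may be signal rise or drop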
Outline: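 Primary human umbilical vein endothelial cells in the 3C system were read 24 h after compound dosing. Total protein was stained with 0.1% sulforhodamine B after 10% TCA fixation and read at 560 nm, with bidirectional fitting against DMSO as baseline.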

[5] = read-out: Matrix Metallopeptidase 1 (MMP1), MMP1 (gene 4312); experiment: BSK_BE3C_MMP1: BioMAP Diversity Plus: BE3C Assay for Matrix Metallopeptidase 1 (MMP1) Biomarker Activity (AID 2283024); details: primary human bronchial epithelial cells; actives raise or lower the signal
Outline: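 MMP1 signal, measured by ELISA after a 24 h chemical exposure of human primary bronchial epithelial cells, is analysed with bidirectional fitting using DMSO as negative control.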

[6] = BSK_3C_Vis: BioMAP Diversity Plus: 3C Assay for Morphology Visualization (AID 2283025); details: primary human endothelial cells (HUVEC);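 further: fitted both ways so gain or loss versus DMSO counts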
Outline: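 Morphology read by light microscopy serves as a background control for the multiplexed 3C assay in human umbilical vein endothelial cells, taken 24 h after dosing, with DMSO as the negative control and bidirectional curve fitting.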

[7] = read-out: Pselectin, SELP (gene 6403); experiment: BSK_4H_Pselectin: BioMAP Diversity Plus: 4H Assay for Pselectin Biomarker Activity (AID 2283026); details: primary human endothelial cells (HUVEC); actives raise or lower the signal
Outline: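 Endothelial primary cells (human umbilical vein) are dosed, incubated 24 h, and assayed for surface P-selectin by ELISA; responses in either direction are fitted relative to the DMSO negative control.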

[8] = BSK_4H_SRB: Viability Assessment in the BioMAP Diversity Plus: 4H Assay (AID 2283027); details: primary human endothelial cells (HUVEC);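 further: cells exposed to compound for 24 h before staining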;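 on AC50: curves fitted both ways versus DMSO so AC50 may be loss or gain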
Outline: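 Cytotoxicity readout: sulforhodamine B (0.1%) staining of total protein after 10% TCA fixation, measured at 560 nm in human umbilical vein endothelium at 24 h. DMSO set the baseline; fitting was bidirectional.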

[9] = BSK_BE3C_SRB: Viability Assessment in the BioMAP Diversity Plus: BE3C Assay (AID 2283028); details: primary human bronchial epithelial cells;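 on AC50: fitted both ways so AC50 may mark signal gain or loss versus DMSO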
Outline: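 Human primary bronchial epithelial cells were exposed to test chemicals for 24 h. Total protein in parallel cultures was then measured by staining with 0.1% sulforhodamine B after 10% TCA fixation, with absorbance read at 560 nm. Activity was fitted bidirectionally against DMSO.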

[10] = read-out: Thrombomodulin, THBD (gene 7056); experiment: BSK_3C_Thrombomodulin: BioMAP Diversity Plus: 3C Assay for Thrombomodulin Biomarker Activity (AID 2283029); details: primary human endothelial cells (HUVEC); actives raise or lower the signal
Outline: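 Endothelial cells from umbilical vein are dosed with test chemical and incubated 24 h. Thrombomodulin is then quantified by ELISA, with DMSO serving as negative control and activity baseline.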

[11] = read-out: Urokinase-type plasminogen activator receptor (uPAR), PLAUR (gene 5329); experiment: BSK_4H_uPAR: BioMAP Diversity Plus: 4H Assay for Urokinase-type plasminogen activator receptor (uPAR) Biomarker Activity (AID 2283030); details: primary human endothelial cells (HUVEC); actives raise or lower the signal
Outline: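 Primary human umbilical vein endothelial cells were exposed to chemical for 24 h before cell-surface uPAR was quantified by ELISA. Activity was fitted bidirectionally against the DMSO negative control baseline.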

[12] = read-out: Vascular endothelial growth factor receptor 2 (Homo sapiens) (UniProt P35968); experiment: BSK_4H_VEGFRII: BioMAP Diversity Plus: 4H Assay for Vascular endothelial growth factor receptor 2 (VEGFR2) Biomarker Activity (AID 2283031); details: primary human endothelial cells (HUVEC); actives raise or lower the signal;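 on AC50: cell-surface VEGFR2 protein level quantified by ELISA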
Outline: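 Primary human umbilical vein endothelial cells in the BioMAP 4H system were dosed with test chemical, and 24 h later VEGFRII was measured by ELISA. Activity was fitted bidirectionally against DMSO as negative control and baseline.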

[13] = read-out: Human Leukocyte Antigen - DR isotype (HLADR), HLA-DRA (gene 3122); experiment: BSK_BE3C_HLADR: BioMAP Diversity Plus: BE3C Assay for Human Leukocyte Antigen - DR isotype (HLADR) Biomarker Activity (AID 2283032); details: primary human bronchial epithelial cells; actives raise or lower the signal
Outline: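 Chemicals are dosed onto BE3C bronchial epithelial cultures of human origin and left 24 h. HLA-DR is then measured by ELISA, and the endpoint is fitted in both directions using DMSO as the activity baseline.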

[14] = read-out: Monokine induced gamma interferon (MIG), CXCL9 (gene 4283); experiment: BSK_BE3C_MIG: BioMAP Diversity Plus: BE3C Assay for Monokine induced gamma interferon (MIG) Biomarker Activity (AID 2283035); details: primary human bronchial epithelial cells; actives raise or lower the signal
Outline: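 hu bronchial epithelial 1° cells, 24 h cpd; MIG by ELISA; bidirectional fit, DMSO = baseline.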

[15] = read-out: Transforming growth factor beta 1 (TGFb1), TGFB1 (gene 7040); experiment: BSK_BE3C_TGFb1: BioMAP Diversity Plus: BE3C Assay for Transforming growth factor beta 1 (TGFb1) Biomarker Activity (AID 2283036); details: primary human bronchial epithelial cells; actives raise or lower the signal
Outline: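 Bronchial epithelial primary cells are treated with test chemical, then TGF-b1 is quantified by ELISA after 24 hours. Values derive from bidirectional fitting against DMSO, with cytotoxicity checked by SRB staining in parallel cultures.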

[16] = read-out: Plasminogen activator inhibitor-1 (PAI1), SERPINE1 (gene 5054); experiment: BSK_BE3C_PAI1: BioMAP Diversity Plus: BE3C Assay for Plasminogen activator inhibitor-1 (PAI1) Biomarker Activity (AID 2283037); details: primary human bronchial epithelial cells; actives raise or lower the signal
Outline: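 Values derive from bidirectional fitting against DMSO baseline of PAI-1 levels, measured by ELISA in human bronchial epithelial cells 24 h after compound addition.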

[17] = read-out: urokinase plasminogen activator (uPA), PLAU (gene 5328); experiment: BSK_BE3C_uPA: BioMAP Diversity Plus: BE3C Assay for urokinase plasminogen activator (uPA) Biomarker Activity (AID 2283038); details: primary human bronchial epithelial cells; actives raise or lower the signal
Outline: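 Human primary bronchial epithelial cells were exposed to chemical for 24 h, then uPA levels were measured by ELISA. Responses were fitted bidirectionally against DMSO as negative control and baseline. Parallel SRB staining of total protein gauged overt cytotoxicity.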

[18] = read-out: Urokinase-type plasminogen activator receptor (uPAR), PLAUR (gene 5329); experiment: BSK_BE3C_uPAR: BioMAP Diversity Plus: BE3C Assay for Urokinase-type plasminogen activator receptor (uPAR) Biomarker Activity (AID 2283039); details: primary human bronchial epithelial cells; actives raise or lower the signal
Outline: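 Steps: dose human primary bronchial epithelial cells, incubate 24 h, measure uPAR by ELISA, then fit gain- or loss-of-signal response bidirectionally relative to DMSO.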

[19] = read-out: Vascular cell adhesion molecule 1 (VCAM1), VCAM1 (gene 7412); experiment: BSK_4H_VCAM1: BioMAP Diversity Plus: 4H Assay for Vascular cell adhesion molecule 1 (VCAM1) Biomarker Activity (AID 2283033); details: primary human endothelial cells (HUVEC); actives raise or lower the signal
Outline: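 Chemicals are added to primary human umbilical vein endothelial cells. After 24 h, VCAM-1 levels are measured by ELISA. Values come from bidirectional fitting referenced to DMSO.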

[20] = read-out: Interferon-gamma inducible Protein 10 (IP10), CXCL10 (gene 3627); experiment: BSK_BE3C_IP10: BioMAP Diversity Plus: BE3C Assay for Interferon-gamma inducible Protein 10 (IP10) Biomarker Activity (AID 2283034); details: primary human bronchial epithelial cells; actives raise or lower the signal
Outline: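 IP-10 quantified by ELISA serves as the endpoint. Cells: primary human bronchial epithelium, read 24 h after compound addition. Activity is derived by bidirectional fitting with DMSO as negative control.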

Measured: AC50

human Vitamin D Receptor (VDR), VDR (gene 7421), sequence (P11473 whole entry, looked up, the tested form may be a part): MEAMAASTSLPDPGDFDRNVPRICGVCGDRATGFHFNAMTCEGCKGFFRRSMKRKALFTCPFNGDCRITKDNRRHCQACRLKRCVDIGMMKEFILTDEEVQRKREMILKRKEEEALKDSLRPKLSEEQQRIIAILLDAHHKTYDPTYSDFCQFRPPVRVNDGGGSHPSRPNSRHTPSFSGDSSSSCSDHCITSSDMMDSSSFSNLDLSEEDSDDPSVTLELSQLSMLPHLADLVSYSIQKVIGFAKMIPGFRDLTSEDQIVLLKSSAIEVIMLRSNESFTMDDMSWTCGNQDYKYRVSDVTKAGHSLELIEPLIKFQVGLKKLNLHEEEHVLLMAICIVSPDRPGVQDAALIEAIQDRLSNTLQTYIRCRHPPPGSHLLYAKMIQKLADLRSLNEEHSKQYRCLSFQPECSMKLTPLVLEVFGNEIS

CC(C)[N+](C)(CCOC(=O)C1c2ccccc2Oc2ccccc21)C(C)C
not listed: [19] | [20]
inactive: all other assays above

O=C1CCCCCCCCCCC1
not listed: [3]
inactive: all other assays above

CCCCCCOC(=O)CCCCC(=O)OCCCCCC
not listed: [19] | [20]
inactive: all other assays above

CC/C=C\CCOC(=O)c1ccccc1O
active: [1] 34.7 µM | [4] 29.9 µM | [6] 37.1 µM | [7] 12.4 µM | [8] 14.2 µM | [11] 21.1 µM | [12] 20 µM | [13] 20 µM
not listed: [19]
inactive: all other assays above

CCCCCCC=O
not listed: [3] | [20]
inactive: all other assays above

CCCCCCCO
not listed: [13] | [19] | [20]
inactive: all other assays above

CCCCCCCCCCCC(C)=O
active: [1] 28.6 µM | [2] 35 µM | [4] 29.9 µM | [5] 16 nM | [6] 37.8 µM | [7] 28.1 µM | [8] 33.9 µM | [19] 29.6 µM | [20] 20 µM
inactive: all other assays above

CC(CCC(=O)O)(c1ccc(O)cc1)c1ccc(O)cc1
not listed: [6] | [15] | [19]
inactive: all other assays above

Oc1ccc(/C=C/c2cc(O)cc(O)c2)cc1
active: [6] 20 µM | [8] 20 µM | [11] 1.24 µM | [13] 20 µM | [18] 11.1 µM
not listed: [20]
inactive: all other assays above

CC/C=C\C/C=C\C/C=C\CCCCCCCC(=O)OC
active: [1] 37.2 µM | [2] 37.2 µM | [4] 29.8 µM | [5] 33600 nM | [6] 37.5 µM | [7] 19.9 µM | [8] 20 µM | [9] 28.5 µM | [10] 5.05 µM | [11] 30.9 µM | [13] 13.4 µM | [19] 29 µM | [20] 11.8 µM | [14] 29.6 µM | [15] 9.17 µM | [16] 25.5 µM | [17] 29.8 µM | [18] 28.8 µM
inactive: [3] | [12]

CC=C(C)C(C)=O
active: [5] 419 nM
not listed: [3] | [19] | [20]
inactive: all other assays above

CC(C)CCCCCOC(=O)CS
not listed: [3] | [19] | [20]
inactive: all other assays above

CC(C)C(=O)OCCc1ccccc1
not listed: [3] | [6] | [15] | [19] | [20]
inactive: all other assays above

Nc1ccc(C(=O)OCCCOC(=O)c2ccc(N)cc2)cc1
inactive: [3]

C=CC(=O)OCCCCCCCC(C)C
active: [10] 6.25 µM
not listed: [3] | [19] | [20]
inactive: all other assays above

C1CNCCN1
not listed: [3] | [19]
inactive: all other assays above

CC(C)(C)NC(=O)[C@H]1CC[C@H]2[C@@H]3CC[C@H]4NC(=O)C=C[C@]4(C)[C@H]3CC[C@]12C
inactive: [3]

CCCCCCCCCCCCCCCCCCOS(=O)(=O)O
active: [3] 119 µM

CCC1(C)C(=O)N(Cl)C(=O)N1Cl (stereo not drawn)
not listed: [3] | [19] | [20]
inactive: all other assays above

CC(C)COC(=O)CC(C(=O)OCC(C)C)S(=O)(=O)O (stereo not drawn)
inactive: [3]

Cc1c(O)cccc1O
not listed: [3] | [20]
inactive: all other assays above
